In the library only some 1% were active in any assay of this set; here they are far more common.
BAP1 block – inhibitors of human BAP1 deubiquitinase; Q92560; recombinant BAP1, Ub-AMC hydrolysis fluorescence kinetic; hits give low values; calls only at 20 µM; hit rate 0.48% among 72,000; AID 436;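 active = activity remaining at or below 50% of control, provided the compound also passes the data quality filters; inactive = the rest, including low values that fail the filters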
HePTP inhibitor – blocks human HePTP tyrosine phosphatase | recombinant HePTP phosphatase activity, OD absorbance | hit rate 0.64% among 110,000 | P35236 | inhibition, % at 20 µM | AID 521; in the data active = inhibition above about 50%
Target sequence (P35236 whole entry, looked up): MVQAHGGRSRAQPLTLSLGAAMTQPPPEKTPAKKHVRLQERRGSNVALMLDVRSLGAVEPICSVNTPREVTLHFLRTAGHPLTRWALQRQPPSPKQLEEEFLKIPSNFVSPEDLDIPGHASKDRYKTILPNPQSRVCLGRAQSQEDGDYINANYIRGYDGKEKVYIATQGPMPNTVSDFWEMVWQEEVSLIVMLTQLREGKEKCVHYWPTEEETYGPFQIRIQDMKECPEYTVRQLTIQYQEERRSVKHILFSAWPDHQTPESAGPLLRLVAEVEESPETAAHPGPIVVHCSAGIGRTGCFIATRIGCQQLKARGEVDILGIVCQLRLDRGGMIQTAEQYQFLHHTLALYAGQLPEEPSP
Ec RNAP inh – Escherichia coli RNA polymerase inhibition | P0A8V2 | E. coli RNA polymerase, fluorescence transcription assay | inhibition, %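 (tested at 10 µM)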 | hit rate 0.2% among 62,000 | AID 559; in the data active = inhibition above about 20%
TNAP act mid DEA – activates human TNAP at intermediate phosphate acceptor concentration | P05186 | purified TNAP, CDP-star luminescence, 100 mM DEA, 30 min; hits give high values; scale: 0 levamisole-inhibited, 1 vehicle-only enzyme | activation factor at 20 µM | 64,000 tested, under 10 active | AID 813;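 active = activation factor of at least 2 at 20 µM, relative to controls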
DUSP1 inh – inhibitors of human MKP-1 phosphatase | inhibition, %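 (compounds tested at a single concentration somewhere between 10 and 100 µM)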 | recombinant MKP-1, OMFP hydrolysis fluorescence | hit rate 0.15% among 65,000;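 active = inhibition above about 50%, limit read from the data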
Cdc25B block – human M-phase inducer phosphatase 2 inhibition; recombinant Cdc25B, OMFP fluorescence Ex485/Em525; inhibition, %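 (compounds tested at 10 µM final in the well)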; hit rate 0.1% among 65,000; in the data active = inhibition above about 50%
Large screens that a line does not name were inactive; ! = not active in a repeat.

Cc1cc(OCCN2CCOCC2)nc2ccccc12	Ec RNAP inh 30.4
O=C1N(O)C2(C=CCCC2)/C(=N\O)C12CCCCC2 (stereo not drawn)	Ec RNAP inh 33.5
CC(=O)[C@@H]1[C@@H]2C(=O)N(Cc3ccccc3)C(=O)[C@@H]2C2c3ccccc3C=CN21 (stereo partly drawn)	none
COc1ccc2nc(NS(=O)(=O)c3ccc(Cl)cc3)c(Nc3ccc(NC(C)=O)cc3)nc2c1	none (no result: BAP1 block, Ec RNAP inh, TNAP act mid DEA, DUSP1 inh, Cdc25B block)
O=C(O)c1cc(-c2ccc(/C=C/c3cc(C(F)(F)F)[nH]c(=O)n3)o2)ccc1Cl	HePTP inhibitor 65.3 (no result: BAP1 block, Ec RNAP inh, TNAP act mid DEA, DUSP1 inh, Cdc25B block)
O=C(c1sc2ccccc2c1Cl)N1CCN(Cc2ccccc2)CC1	HePTP inhibitor 102.7 (no result: BAP1 block, Ec RNAP inh, TNAP act mid DEA, DUSP1 inh, Cdc25B block)
O=C(CCN1C(=O)/C(=C\c2cccs2)SC1=S)Nc1ccccc1C(=O)O	none (no result: BAP1 block, Ec RNAP inh, TNAP act mid DEA, DUSP1 inh, Cdc25B block)
O=C1N=c2ccccc2=C1c1sc(=S)[nH]c1O	HePTP inhibitor 70.2 (no result: BAP1 block, Ec RNAP inh, TNAP act mid DEA, DUSP1 inh, Cdc25B block)
C=CCN1C(=O)/C(=C\c2ccc(-c3cccc(C(=O)O)c3)o2)C(=O)NC1=S	HePTP inhibitor 95.7 (no result: BAP1 block, Ec RNAP inh, TNAP act mid DEA, DUSP1 inh, Cdc25B block)
COc1ccc(NC(=O)Cn2nnc(-c3ccccc3F)n2)cc1	none
O=C(O)c1ccc(/C=N/c2ncn[nH]2)cc1	HePTP inhibitor 99.9 (no result: BAP1 block, Ec RNAP inh, TNAP act mid DEA, DUSP1 inh, Cdc25B block)
COC(=O)c1ccc(C(=O)OC)c(NC(=O)CCC(=O)O)c1	HePTP inhibitor 102.1!
O=C(NC1=NCCS1)c1ccc(OCC2CCCO2)cc1 (stereo not drawn)	Cdc25B block 54.9
Cc1c(Cl)cccc1NC(=O)NC1CCCCC1	none
CC1CCN(S(=O)(=O)c2ccc(NC(=O)Cn3nnc(-c4ccccc4)n3)cc2)CC1	none
CCOc1cc(N2CCOCC2)c(OCC)cc1N	HePTP inhibitor 68.4 (no result: BAP1 block, Ec RNAP inh, TNAP act mid DEA, DUSP1 inh, Cdc25B block)
CCc1cc2cc3c(cc2nc1SCC(=O)N1CCN(C(=O)c2ccco2)CC1)OCO3	none
COc1ccc2cc(CN(CCc3ccccc3)Cc3nnnn3Cc3ccco3)c(=O)[nH]c2c1	none (not shown: BAP1 block)
Cc1cccc(C(=O)NC2CC(C)(C)NC(C)(C)C2)c1	none
Fc1cccc(CN2CCN(C3CCCC3)CC2)c1	none (no result: BAP1 block, Ec RNAP inh, TNAP act mid DEA, DUSP1 inh, Cdc25B block)
C=CCOCC(O)CSCCCC (stereo not drawn)	none (no result: BAP1 block, Ec RNAP inh, TNAP act mid DEA, DUSP1 inh, Cdc25B block)
C(=N/Nc1nc2ccccc2[nH]1)/c1ccc(N2CCOCC2)cc1	none (no result: BAP1 block, Ec RNAP inh, TNAP act mid DEA, DUSP1 inh, Cdc25B block)
O=C(Oc1nsnc1N1CCOCC1)N1CCOCC1	Ec RNAP inh 31.4
O=C(O)c1ccc(CNC(=O)C2C3CCC(C3)C2C(=O)O)cc1 (stereo not drawn)	none (no result: BAP1 block, Ec RNAP inh, TNAP act mid DEA, DUSP1 inh, Cdc25B block)
C=CCN1C(=O)/C(=C\c2ccc(-c3ccc(C(=O)O)cc3)o2)C(=O)NC1=S	HePTP inhibitor 102.3 (no result: BAP1 block, Ec RNAP inh, TNAP act mid DEA, DUSP1 inh, Cdc25B block)
C=CCN1C(=O)/C(=C\c2ccc(-c3ccc(F)cc3)o2)C(=O)NC1=S	HePTP inhibitor 62.1 (no result: BAP1 block, Ec RNAP inh, TNAP act mid DEA, DUSP1 inh, Cdc25B block)
CN(C)c1ccc(/C=C2/SC(N=Nc3c(O)[nH]c4ccccc34)=NC2=O)cc1	HePTP inhibitor 59.2 (no result: BAP1 block, Ec RNAP inh, TNAP act mid DEA, DUSP1 inh, Cdc25B block)
Cc1cc(S(=O)(=O)N2CCN(c3c(C)cccc3C)CC2)ccc1F	none (no result: HePTP inhibitor, Ec RNAP inh, TNAP act mid DEA)
O=C1NC(=S)N(c2cccc(Br)c2)C(=O)/C1=C/c1ccc(-c2ccc(C(=O)O)cc2)o1	HePTP inhibitor 69.4 (no result: BAP1 block, Ec RNAP inh, TNAP act mid DEA, DUSP1 inh, Cdc25B block)
O=c1n(Cc2ccc(Cl)cc2)c2cc([N+](=O)[O-])c([N+](=O)[O-])cc2n1Cc1ccc(Cl)cc1	none (no result: BAP1 block, Ec RNAP inh, TNAP act mid DEA, DUSP1 inh, Cdc25B block)
COc1cc(C(=O)N2c3ccc(C)cc3-c3c(ssc3=S)C2(C)C)cc(OC)c1OC	none (no result: BAP1 block, Ec RNAP inh, TNAP act mid DEA, DUSP1 inh, Cdc25B block)
O=C(Nc1ccccc1C(=O)O)c1ccc2c(c1)C(=O)N(C1CCCCC1)C2=O	HePTP inhibitor 100.8 (no result: BAP1 block, Ec RNAP inh, TNAP act mid DEA, DUSP1 inh, Cdc25B block)
Oc1ccc(/C=N/Nc2nncc(-c3ccccc3)n2)c(O)c1O	none (no result: BAP1 block, Ec RNAP inh, TNAP act mid DEA, DUSP1 inh, Cdc25B block)
Cc1ccc(Nc2nc(N)nc(CN3CCN(C)CC3)n2)cc1	Ec RNAP inh 20.8
COC(=O)c1sccc1NC(=O)CCc1ccccc1	none (no result: BAP1 block, Ec RNAP inh, TNAP act mid DEA, DUSP1 inh, Cdc25B block)
Cc1ccc(S(=O)(=O)NCc2nnc(NC(=O)c3ccc(Br)cc3)s2)cc1	HePTP inhibitor 57.6 (no result: BAP1 block, Ec RNAP inh, TNAP act mid DEA, DUSP1 inh, Cdc25B block)
COc1ccc(NC(=O)c2ccc(Nc3nnc(C)c4ccccc34)cc2)cc1	HePTP inhibitor 59.7 (no result: BAP1 block, Ec RNAP inh, TNAP act mid DEA, DUSP1 inh, Cdc25B block)
CC1(C(=O)n2nnc3ccccc32)CC2C=CC1C2 (stereo not drawn)	none (no result: BAP1 block, Ec RNAP inh, TNAP act mid DEA, DUSP1 inh, Cdc25B block)
CCCCn1c(SCC(=O)Nc2nnc(C)s2)nc2c1c(=O)n(C)c(=O)n2C	Ec RNAP inh 31.3
CC(C)(C)c1ccc(CSc2nc3ccccc3c(=O)[nH]2)cc1	HePTP inhibitor 68.6 (no result: BAP1 block, Ec RNAP inh, TNAP act mid DEA, DUSP1 inh, Cdc25B block)
CCN(CC)c1ccc(NC(=O)/C=C\c2ccccc2Cl)cc1	HePTP inhibitor 104.0 (no result: BAP1 block, Ec RNAP inh, TNAP act mid DEA, DUSP1 inh, Cdc25B block)

High-throughput results: PubChem, several laboratories
